The structures appear in SMILES notation.

The target of experiment [1] is MAP kinase-activated protein kinase 2 (Homo sapiens) (UniProt P49137). Particulars: at 10 µM.
The target in experiment [2] is Serine/threonine-protein kinase MARK1 (Homo sapiens) (UniProt Q9P0L2). Particulars: at 1 µM.
Experiment [3] has the same target. The following applies: at 10 µM.
Experiment [4] addresses Dual specificity mitogen-activated protein kinase kinase 1 (Homo sapiens) (UniProt Q02750). Particulars: at 1 µM.
Experiment [5] shares this target. The following applies: at 10 µM.
Experiment [6] has as its target Maternal embryonic leucine zipper kinase (Homo sapiens) (UniProt Q14680). The following applies: at 1 µM.
Experiment [7] has the same target. Particulars: at 10 µM.
Experiment [8] concerns the target Misshapen-like kinase 1 (Homo sapiens) (UniProt Q8N4C8). The following applies: at 1 µM.
For experiment [9] the target is unchanged. Particulars: at 10 µM.
Experiment [10] addresses MAP kinase-activated protein kinase 3 (Homo sapiens) (UniProt Q16644). The following applies: at 10 µM.

MAP kinase-activated protein kinase 3 (Homo sapiens), sequence (Q16644 whole entry, looked up): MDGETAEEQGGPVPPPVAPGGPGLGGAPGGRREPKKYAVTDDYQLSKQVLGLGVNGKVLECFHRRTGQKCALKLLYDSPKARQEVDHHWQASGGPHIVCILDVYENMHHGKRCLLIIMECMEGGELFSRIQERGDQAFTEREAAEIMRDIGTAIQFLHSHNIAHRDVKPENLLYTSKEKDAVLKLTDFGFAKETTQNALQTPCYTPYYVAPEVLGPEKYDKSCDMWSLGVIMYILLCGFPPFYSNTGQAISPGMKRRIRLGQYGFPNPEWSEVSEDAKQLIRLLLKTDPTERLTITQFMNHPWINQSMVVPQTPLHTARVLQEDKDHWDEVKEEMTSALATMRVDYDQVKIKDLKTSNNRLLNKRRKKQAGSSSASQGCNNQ
Maternal embryonic leucine zipper kinase (Homo sapiens), sequence (Q14680 whole entry, looked up): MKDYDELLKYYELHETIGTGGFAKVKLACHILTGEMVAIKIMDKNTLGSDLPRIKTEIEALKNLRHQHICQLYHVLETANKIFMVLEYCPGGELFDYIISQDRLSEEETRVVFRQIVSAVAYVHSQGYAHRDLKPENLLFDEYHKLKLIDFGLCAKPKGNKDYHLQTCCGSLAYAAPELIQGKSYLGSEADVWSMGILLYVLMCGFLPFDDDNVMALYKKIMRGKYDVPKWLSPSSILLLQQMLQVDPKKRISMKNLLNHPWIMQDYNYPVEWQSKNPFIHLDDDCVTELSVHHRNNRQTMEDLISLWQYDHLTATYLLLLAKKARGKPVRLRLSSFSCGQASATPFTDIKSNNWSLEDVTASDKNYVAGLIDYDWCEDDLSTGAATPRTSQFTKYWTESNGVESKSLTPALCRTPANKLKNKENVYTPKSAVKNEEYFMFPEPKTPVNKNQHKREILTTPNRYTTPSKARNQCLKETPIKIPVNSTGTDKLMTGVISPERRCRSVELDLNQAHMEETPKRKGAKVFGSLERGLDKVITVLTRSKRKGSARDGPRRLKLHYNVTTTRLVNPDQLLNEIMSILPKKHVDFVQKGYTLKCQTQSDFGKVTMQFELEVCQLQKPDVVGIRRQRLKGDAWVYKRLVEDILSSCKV
Serine/threonine-protein kinase MARK1 (Homo sapiens), sequence (Q9P0L2 whole entry, looked up): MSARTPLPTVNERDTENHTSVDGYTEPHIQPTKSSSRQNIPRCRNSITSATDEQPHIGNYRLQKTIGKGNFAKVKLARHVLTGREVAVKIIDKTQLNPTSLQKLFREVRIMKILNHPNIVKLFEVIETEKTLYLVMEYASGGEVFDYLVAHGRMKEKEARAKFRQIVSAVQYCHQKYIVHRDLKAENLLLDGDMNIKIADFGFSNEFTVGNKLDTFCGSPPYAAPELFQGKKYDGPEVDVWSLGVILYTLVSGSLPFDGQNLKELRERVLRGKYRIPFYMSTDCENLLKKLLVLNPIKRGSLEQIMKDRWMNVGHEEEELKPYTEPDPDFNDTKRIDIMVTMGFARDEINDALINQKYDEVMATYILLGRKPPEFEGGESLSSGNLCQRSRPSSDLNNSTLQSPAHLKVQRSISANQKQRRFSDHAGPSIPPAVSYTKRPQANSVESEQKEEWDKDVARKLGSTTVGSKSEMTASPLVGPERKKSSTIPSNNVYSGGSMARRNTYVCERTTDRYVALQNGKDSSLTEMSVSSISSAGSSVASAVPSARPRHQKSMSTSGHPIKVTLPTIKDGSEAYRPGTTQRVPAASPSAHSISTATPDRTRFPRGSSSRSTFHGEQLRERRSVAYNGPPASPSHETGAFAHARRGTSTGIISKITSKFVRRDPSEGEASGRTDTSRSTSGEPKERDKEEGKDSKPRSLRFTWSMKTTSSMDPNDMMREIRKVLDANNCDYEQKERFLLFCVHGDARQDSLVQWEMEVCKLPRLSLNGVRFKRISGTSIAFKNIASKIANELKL
MAP kinase-activated protein kinase 2 (Homo sapiens), sequence (P49137 whole entry, looked up): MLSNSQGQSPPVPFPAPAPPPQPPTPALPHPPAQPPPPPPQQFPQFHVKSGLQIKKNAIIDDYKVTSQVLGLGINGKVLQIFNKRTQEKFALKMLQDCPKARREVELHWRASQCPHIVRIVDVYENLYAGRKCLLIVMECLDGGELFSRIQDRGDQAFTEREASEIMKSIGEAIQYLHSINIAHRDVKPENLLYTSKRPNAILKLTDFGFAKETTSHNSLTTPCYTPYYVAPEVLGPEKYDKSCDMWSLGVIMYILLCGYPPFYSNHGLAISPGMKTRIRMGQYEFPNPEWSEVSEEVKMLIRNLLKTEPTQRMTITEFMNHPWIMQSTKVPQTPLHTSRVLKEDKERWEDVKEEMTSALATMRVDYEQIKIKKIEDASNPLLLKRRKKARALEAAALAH
Dual specificity mitogen-activated protein kinase kinase 1 (Homo sapiens), sequence (Q02750 whole entry): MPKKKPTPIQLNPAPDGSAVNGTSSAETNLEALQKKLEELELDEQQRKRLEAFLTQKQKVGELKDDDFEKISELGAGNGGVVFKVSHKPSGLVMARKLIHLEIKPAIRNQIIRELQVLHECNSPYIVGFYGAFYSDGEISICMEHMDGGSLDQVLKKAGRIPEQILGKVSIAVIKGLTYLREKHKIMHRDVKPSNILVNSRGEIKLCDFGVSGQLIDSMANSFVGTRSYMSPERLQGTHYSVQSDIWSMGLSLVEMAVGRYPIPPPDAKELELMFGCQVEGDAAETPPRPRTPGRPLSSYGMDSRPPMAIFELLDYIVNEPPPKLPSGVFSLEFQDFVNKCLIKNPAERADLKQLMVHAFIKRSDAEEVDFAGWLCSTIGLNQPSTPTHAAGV
Misshapen-like kinase 1 (Homo sapiens), sequence (Q8N4C8 whole entry, looked up): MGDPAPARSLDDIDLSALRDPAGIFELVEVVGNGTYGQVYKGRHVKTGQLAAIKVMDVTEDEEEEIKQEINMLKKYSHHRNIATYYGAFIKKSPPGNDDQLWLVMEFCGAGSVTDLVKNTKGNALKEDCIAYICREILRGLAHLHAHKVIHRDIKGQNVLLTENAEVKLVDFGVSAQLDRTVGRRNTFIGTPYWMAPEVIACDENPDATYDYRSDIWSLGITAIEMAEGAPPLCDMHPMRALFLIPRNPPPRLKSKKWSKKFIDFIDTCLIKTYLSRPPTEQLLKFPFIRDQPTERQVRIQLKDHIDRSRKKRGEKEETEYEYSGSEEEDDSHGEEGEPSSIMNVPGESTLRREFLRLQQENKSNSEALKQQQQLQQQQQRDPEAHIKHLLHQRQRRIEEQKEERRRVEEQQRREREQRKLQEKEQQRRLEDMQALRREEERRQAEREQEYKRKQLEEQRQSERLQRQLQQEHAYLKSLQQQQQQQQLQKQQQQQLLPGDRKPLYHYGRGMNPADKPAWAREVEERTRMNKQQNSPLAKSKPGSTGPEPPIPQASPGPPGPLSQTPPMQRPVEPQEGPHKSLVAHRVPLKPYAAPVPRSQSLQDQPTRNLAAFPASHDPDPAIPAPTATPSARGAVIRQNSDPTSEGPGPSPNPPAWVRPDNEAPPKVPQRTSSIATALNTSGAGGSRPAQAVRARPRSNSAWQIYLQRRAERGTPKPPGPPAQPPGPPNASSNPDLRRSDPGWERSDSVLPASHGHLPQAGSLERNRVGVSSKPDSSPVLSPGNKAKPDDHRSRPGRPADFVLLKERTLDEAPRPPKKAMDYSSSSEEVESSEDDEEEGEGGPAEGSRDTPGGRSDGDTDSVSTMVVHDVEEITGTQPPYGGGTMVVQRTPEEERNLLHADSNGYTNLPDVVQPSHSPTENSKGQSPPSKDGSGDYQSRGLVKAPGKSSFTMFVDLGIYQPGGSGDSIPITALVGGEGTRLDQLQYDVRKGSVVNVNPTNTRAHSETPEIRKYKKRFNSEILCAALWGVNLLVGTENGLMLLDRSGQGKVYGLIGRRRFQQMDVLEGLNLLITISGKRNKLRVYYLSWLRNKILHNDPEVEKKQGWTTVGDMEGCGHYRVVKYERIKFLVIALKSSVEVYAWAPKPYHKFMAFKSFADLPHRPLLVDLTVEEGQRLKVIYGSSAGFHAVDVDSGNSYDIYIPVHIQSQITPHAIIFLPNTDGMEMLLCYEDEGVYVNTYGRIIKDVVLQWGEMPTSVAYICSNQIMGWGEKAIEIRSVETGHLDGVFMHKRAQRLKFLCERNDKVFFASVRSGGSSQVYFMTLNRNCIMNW

Take `N#Cc1cnc2cnc(NCc3cccnc3)cc2c1Nc1ccc(F)c(Cl)c1`: the residual activity in [1] is 64%; in [2], -1%; in experiment [3], -1%; in [4], 91%; in experiment [5], 91%; in experiment [6], 2%. The values for the residual activity in experiment [7], in [8] and in experiment [9] were 0%, 93% and 90%, respectively.
Turning to `COc1ccc(C(=O)Nc2sc3c(c2C(N)=O)CCCC3)cc1OC`, the residual activity in [1] worked out at 88%; in experiment [10], 79%; in experiment [2], 81%; in [3] it was 81%; in experiment [4], 120%; in experiment [5] it was 101%. Besides, the residual activity in [6] stood at 78%; in experiment [7], 78%; in experiment [8] it was 95%; in [9] it was 92%.
Turning to `Cc1cc2ncc(-c3ccccc3)nc2cc1C`, the residual activity came to 93% in [1]; 93% in experiment [10]; 84% in [2]; 90% in experiment [3]; 90% in experiment [5]; 72% in experiment [6]. Also, the figures for the residual activity in [7], in [8] and in experiment [9] were 77%, 94% and 82%, respectively.
As to `O=C(O)c1ccc2c3c1cccc3c(=O)n1c3ccccc3nc21`, the residual activity in experiment [1] amounted to 95%; in experiment [10], 106%; in [2], 81%; in experiment [3] it was 35%; in experiment [4] it was 94%; in [5], 97%. In addition, the residual activity was 91% in experiment [6], 53% in [7] and 5% in [9].
On to `N#CCCc1ccc2c(c1)-c1[nH]c3ccc([N+](=O)[O-])cc3c1CC(=O)N2`, for which the residual activity in experiment [1] came out at 39%; in experiment [10], 49%; in experiment [2], 30%; in [3], 9%; in [6], 69%; in experiment [7], 52%. For the same compound, the residual activity in [8] was 38%; in [9], 17%.
As for `CC(C)n1cnc2c(NCc3ccccc3)nc(NCCCO)nc21`, the residual activity in [1] was 90%; in experiment [10] it was 80%; in [2] it was 81%; in [3], 81%; in experiment [4], 103%; in experiment [5], 110%. In addition, the residual activity is 86% in [6], 77% in experiment [7], 108% in experiment [8] and 100% in experiment [9].
With `Cc1nc2cc3nc(-c4cccs4)cnc3cc2n1C`, the residual activity in [1] is 114%; in experiment [10] it was 100%; in experiment [2], 107%; in [3] it was 100%; in experiment [4] it was 120%; in experiment [5] it was 91%. Further, the residual activity in experiment [6] was found to be 89%; in [7], 67%; in [8], 112%; in experiment [9], 98%.
Take `Cn1cnc2cc3c(Nc4cccc(Br)c4)ncnc3cc21`: the residual activity in experiment [1] stood at 94%; in [10], 87%; in experiment [2], 102%; in experiment [3] it was 94%; in experiment [4] it was 91%; in experiment [5], 88%. In addition, the residual activity in experiment [6] was found to be 92%; in [7], 103%; in experiment [8] it was 103%; in experiment [9] it was 75%.
On to `CCC(=O)Nc1ccc2ncnc(Nc3cccc(Br)c3)c2c1`, for which the residual activity in experiment [1] came to 95%; in experiment [10] it was 88%; in experiment [2] it was 84%; in experiment [3] it was 90%; in [4], 93%; in experiment [5], 92%. The residual activity in experiment [6] is 90%; in experiment [7] it was 96%; in experiment [8] it was 83%; in experiment [9], 82%.
For the compound `c1ccc(-c2n[nH]c3c2oc2ccccc23)cc1`, the residual activity in experiment [2] was found to be 69%; in experiment [3], 44%; in experiment [6], 43%; in experiment [7], 7%; in experiment [8], 73%; in experiment [9], 34%.
In the case of `C[C@@H](N)[C@H]1CC[C@H](C(=O)Nc2ccncc2)CC1`, the residual activity in experiment [1] is 82%; in experiment [10], 85%; in experiment [2], 95%; in experiment [4], 104%; in experiment [5], 106%; in experiment [6], 105%. For the same compound, the figures for the residual activity in [7], in [8] and in [9] were 87%, 99% and 108%, respectively.
Take `CO[C@@H]1[C@H](N(C)C(=O)c2ccccc2)C[C@H]2O[C@]1(C)n1c3ccccc3c3c4c(c5c6ccccc6n2c5c31)C(=O)NC4`: the residual activity in [1] stood at 47%; in [10], 37%; in experiment [2] it was 1%; in [3], 0%; in experiment [4], 74%; in [5], 56%. For the same compound, the residual activity in [6] was 5%; in experiment [7] it was 2%; in experiment [8], 52%; in [9], 18%.
As for `COc1cc2ncnc(Nc3ccc(NC(=O)c4ccccc4)cc3)c2cc1OC`, the residual activity was determined as 98% in experiment [1]; 93% in experiment [10]; 105% in [2]; 95% in experiment [3]; 77% in experiment [6]; 50% in experiment [7]. Also, in experiment [9], the residual activity came out at 92%.
On to `CCN(CC)CCCCN1c2ccccc2Oc2ccc(Cl)cc21`, for which the residual activity in experiment [1] was determined as 133%; in experiment [10], 146%; in experiment [2], 106%; in experiment [3] it was 106%; in experiment [4], 117%; in experiment [5], 115%. For the same compound, the residual activity in experiment [6] was 96%; in experiment [7], 105%; in [8], 107%; in [9], 95%.
In the case of `COc1cc2ncc(-c3ccccc3)nc2cc1OC`, the residual activity in experiment [1] is 80%; in [2], 90%; in [3] it was 80%; in [6], 69%; in [7], 60%; in [8], 92%. Further, in experiment [9], the residual activity was 62%.
On to `Nc1n[nH]c2nnc(-c3c(-c4ccccc4)nn4ccccc34)cc12`, for which the residual activity in experiment [1] is 94%; in experiment [10] it was 93%; in [2], 83%; in experiment [3], 78%; in experiment [4], 89%; in [5], 38%. The residual activity in experiment [6] was determined as 91%; in [7], 97%; in experiment [8] it was 89%; in experiment [9] it was 39%.
On to `O=C1Nc2ccc(Br)cc2/C1=C\c1cc2c([nH]1)CCCC2`, for which the residual activity in [1] is 106%; in experiment [10], 101%; in [2], 72%; in experiment [3], 59%; in experiment [6] it was 78%.
`CN(C)CCCn1cc(C2=C(c3c[nH]c4ccccc34)C(=O)NC2=O)c2ccccc21`: the residual activity in [1] is 73%; in experiment [10], 109%; in [2], 65%; in experiment [3] it was 25%; in [4], 109%; in experiment [5], 52%. In addition, the residual activity worked out at 41% in [6], 13% in [7], 84% in experiment [8] and 47% in experiment [9].
Take `Nc1cccc(-c2cc3c(Oc4cccc(O)c4)ncnc3[nH]2)c1`: the residual activity is 82% in [1]; 51% in experiment [2]; 11% in experiment [3]; 94% in experiment [4]; 102% in experiment [5]; 73% in [6]. The residual activity in experiment [7] amounted to 29%; in experiment [8], 41%; in [9], 7%.

(Values after ChEMBL document CHEMBL2218924, “A broad activity screen in support of a chemogenomic map for kinase signalling research and drug discovery” (Biochem J, 2013).)
